Data reported in PubChem BioAssay (Tox21).
Active and inactive are the calls of the source. Calls come from the whole dose curve.

Each compound was assayed against Acetylcholinesterase (Homo sapiens) (UniProt P22303) (assay: Acetylcholinesterase (AChE) small molecule antagonists: enzyme-based qHTS assay with human liver microsomes (AID 1347399; note: nearly all actives have a fitted effect of over 60% in size)). Settings: Potency: qHTS inhibition; outcome: qHTS inhibition; series mostly up to 115 µM; activity change, negative = inhibition: at the top concentration.
Sequence of Acetylcholinesterase (Homo sapiens) (P22303 whole entry, looked up): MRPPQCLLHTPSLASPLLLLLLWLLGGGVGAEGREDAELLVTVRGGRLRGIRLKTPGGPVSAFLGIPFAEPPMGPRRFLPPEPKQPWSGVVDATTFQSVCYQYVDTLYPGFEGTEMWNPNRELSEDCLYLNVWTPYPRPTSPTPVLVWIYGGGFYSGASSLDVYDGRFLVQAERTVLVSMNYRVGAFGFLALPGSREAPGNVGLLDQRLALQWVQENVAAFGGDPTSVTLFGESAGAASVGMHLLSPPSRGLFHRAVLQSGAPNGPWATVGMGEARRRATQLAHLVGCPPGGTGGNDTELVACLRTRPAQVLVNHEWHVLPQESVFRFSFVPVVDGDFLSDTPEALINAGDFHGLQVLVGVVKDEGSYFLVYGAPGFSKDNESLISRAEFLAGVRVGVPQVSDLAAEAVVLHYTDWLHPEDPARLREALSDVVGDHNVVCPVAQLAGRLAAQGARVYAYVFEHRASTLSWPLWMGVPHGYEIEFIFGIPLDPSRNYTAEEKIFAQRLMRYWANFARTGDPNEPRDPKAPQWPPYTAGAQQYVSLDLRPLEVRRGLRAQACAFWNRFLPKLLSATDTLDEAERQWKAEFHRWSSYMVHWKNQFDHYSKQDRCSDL
In short: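 Recombinant human AChE (50 mU/mL in the enzyme mix) and human liver microsomes (0.25 mg/mL final) were preincubated with compound and NADPH (0.25 mg/mL final) for 30 min at 37 C. Acetylthiocholine/DTNB was then added; thiocholine was read colorimetrically after 10 min at room temperature.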
% is set by controls: 0 for no effect and ±100 for the full control effect.

| SMILES | activity change, negative = inhibition | Potency |
| --- | --- | --- |
| c1ccc(CCc2ccccc2)cc1 | 0.262% (inactive) |  |
| CCCCCCCCCCCCc1ccccc1O |  | inactive |
| C=CCCC(=O)/C=C/C1C(C)=CCCC1(C)C (stereo not given) | 1.77% (inactive) |  |
| CCC(C)(C)C(=O)O[C@H]1C[C@@H](C)C=C2C=C[C@H](C)[C@H](CC[C@@H]3C[C@@H](O)CC(=O)O3)[C@H]21 |  | inactive |
| O=S(=O)(O)c1ccc(O)c2ncccc12 | 0.55% (inactive) |  |
| O=C(O)COC(=O)Cc1ccccc1Nc1c(Cl)cccc1Cl | 0.147% [at 53 µM] (inactive) |  |
| CC1=C(Br)C(=O)C(Br)=C/C1=C(/c1ccccc1S(=O)(=O)O)c1cc(Br)c(O)c(Br)c1C | 2.64% [at 53 µM] (inactive) |  |
| CCO[Si](CCCN)(OCC)OCC |  | inactive |
| CCC1COC(=O)O1 (stereo not given) | -0.453% (inactive) |  |
| CC(C)c1ccc(S(=O)(=O)O)cc1 |  | inactive |
| NC[C@H]1O[C@H](O[C@H]2[C@H](O[C@@H]3O[C@H](CO)[C@@H](O)[C@H]3O)C(O)[C@H](N)C[C@@H]2N)[C@H](N)[C@@H](O)[C@@H]1O (stereo not given in full) | -2.19% [at 10.5 µM] (inactive) |  |
| NCC(=O)CCC(=O)O | 0.882% [at 53 µM] (inactive) |  |
| Cn1sccc1=O |  | inactive |
| CNS(=O)(=O)CCc1ccc2[nH]cc(C3CCN(C)CC3)c2c1 | -0.669% [at 53 µM] (inactive) |  |
| CCn1c2ccccc2c2cc([N+](=O)[O-])ccc21 | 1.45% (inactive) |  |
| C[C@@H](Oc1ccc(CNC(=O)c2cccnc2Oc2ccc3c(c2)OCO3)c(F)c1)C(=O)O | 0.874% (inactive) |  |
| CC(C)(c1ccc(O)cc1)c1ccc(O)cc1 |  | inactive |
| CCC(C)c1nccnc1OC (stereo not given) | -1.22% (inactive) |  |
| CC(=O)NCc1c(I)c(NC(C)=O)c(I)c(C(=O)O)c1I | 0.866% [at 53 µM] (inactive) |  |
| CCCCOc1cc(C(=O)NCCN(CC)CC)c2ccccc2n1 | -0.116% [at 53 µM] (inactive) |  |
